Data from PubChem BioAssay AID1851 (National Center for Advancing Translational Sciences (NCATS), 2009).
In all, about 16,000 compounds went through this assay and about 5,100 (32%) were called active. Another 25% or so got no clear call; they are omitted. Calls follow the shape of the dose curve; as a rule, active = well fitted curve in the direction sought with a large enough effect; inconclusive = small, poorly fitted or top-dose-only effect, or effect the other way; inactive = no such curve, though single readings can be large or run the other way. The list shows a part of the results.

target: Cytochrome P450 3A4 (Homo sapiens) (UniProt P08684); assay: Cytochrome panel assay with activity outcomes; details: recombinant CYP, pro-luciferin dealkylation, luminescence, p450-cyp3a4; series mostly up to 57.1 µM
Sequence (P08684 whole entry, looked up): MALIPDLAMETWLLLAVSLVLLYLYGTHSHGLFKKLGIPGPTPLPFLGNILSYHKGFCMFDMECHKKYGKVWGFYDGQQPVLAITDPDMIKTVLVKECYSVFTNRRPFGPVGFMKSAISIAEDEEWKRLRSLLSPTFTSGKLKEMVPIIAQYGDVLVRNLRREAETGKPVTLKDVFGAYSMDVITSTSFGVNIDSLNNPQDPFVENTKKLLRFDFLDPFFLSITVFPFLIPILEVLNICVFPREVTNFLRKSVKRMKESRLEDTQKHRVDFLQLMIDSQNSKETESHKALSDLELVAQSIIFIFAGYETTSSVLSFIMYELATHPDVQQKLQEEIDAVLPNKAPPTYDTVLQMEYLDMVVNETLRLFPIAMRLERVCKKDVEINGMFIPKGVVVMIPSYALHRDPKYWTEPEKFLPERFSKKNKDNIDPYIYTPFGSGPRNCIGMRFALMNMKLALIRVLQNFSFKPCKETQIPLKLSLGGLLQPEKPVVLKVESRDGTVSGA
% is scaled to controls: 0 for no effect and ±100 for the full control effect.

activity, negative = inhibition, inactive:
CC1(C)N=C(N)N=C(N)N1CCCCc1ccccc1 -18.8% [at 11.4 µM]
CCOC(=O)c1sc2nc3c(cc2c1N)COC(C)(CC)C3 (configuration not stated) 1.93% [at 11.4 µM]
O=C(O)c1cscc1Cc1cccs1 17.7% [at 11.4 µM]
COc1cccc(/C=N/NC(=O)c2c(-c3ccccc3)noc2C)c1 -3.56% [at 2.29 µM]
Fc1ccc2c(c1)C1C=CCC1C(c1cc3c(cc1Br)OCO3)N2 (configuration not stated) -4.14% [at 2.29 µM]
Cn1c([N+](=O)[O-])cnc1CN1CCN(CCO)CC1 -14.7% [at 11.4 µM]
O=C(O)CCC(O)=C1S(=O)(=O)OCCOS1(=O)=O 2.08% [at 11.4 µM]
Cc1ccc(NC(=O)CCC(=O)NNC(=O)c2cccs2)c(C)c1 -1.38% [at 2.29 µM]
COc1ccc(C(=O)N2CC3(CC(c4cccc([N+](=O)[O-])c4)=NO3)C[C@H]2C(=O)NCC(N)=O)cc1 (some centres not stated) 15.2% [at 2.29 µM]
Cn1c(=S)c2[nH]c(SCCN3CCCC3)nc2n(C)c1=O -16% [at 11.4 µM]
Cc1cc(C)n(-c2nc(NC(C)C)nc(NC(C)C)n2)n1 0.214% [at 11.4 µM]
C[N+](C)(N)CCC[N+](C)(C)N -4.61% [at 11.4 µM]
CCc1cc2c(nc1CC)CCN(CC/C(C)=N/O[C@@H](C)c1cn([C@@H]3COC[C@@H]3O)nn1)C2 -5.44% [at 11.4 µM]
CCNC(=S)NNC(=O)c1cc(C2CC2)nc2ccccc12 -10.5% [at 2.29 µM]
CCCc1ccc(Oc2cc(C)nc(N3CCOCC3)n2)cc1 28.4% [at 0.457 µM]
CCOC(=O)c1sc(NC(C)=O)nc1-c1ccccc1 -5.57% [at 2.29 µM]
Clc1ccc(CSC2=NCCN2)cc1Cl -8.56% [at 11.4 µM]

AC50, inactive:
CC1(C)CC(O)CC(C)(C)N1CC(O)COCCOc1ccc(Br)cc1 (configuration not stated)
Brc1ccc(-c2csc(N3CCC(c4ccccc4)C3)n2)cc1 (configuration not stated)
CCNC(=O)c1ccc(-n2nc(C(F)(F)F)c3c2CCCC3)cc1
CC(C)c1nc2oc3ccccc3c(=O)c2c(=O)n1-c1ccccc1
CCN1C(=O)CC(N2CCN(CC(=O)NC(C)C)CC2)C1=O (configuration not stated)
CCCCOC(=O)Nc1ccc(C)c(Cl)c1
CC1CCN(CC[C@H]2CCCN2S(=O)(=O)c2cccc(O)c2)CC1
O=C(OCC1CC(c2ccccc2)=NO1)c1ccc(Cl)cc1 (configuration not stated)
CCCC(=O)Nc1ccc(C(=O)NNC(=S)NC(=O)c2cccs2)cc1
Cc1ccc(NC(=O)NNC(=O)C2CC(c3cccnc3)=NO2)cc1 (configuration not stated)
CC(=O)c1sc(NC(=O)C(C)C)nc1C
O=S(=O)(c1ccccc1)N1CCC2(CC1)CN(Cc1nccs1)C2
O=C(Nc1ncc(Cc2cccc(Cl)c2)s1)C1=NCCN1
COc1cc2c(cc1OC)-c1cc3ccc(OC)c(OC)c3c[n+]1CC2
CC(C)NC[C@H](O)c1ccc(NS(C)(=O)=O)cc1
Cc1cccc(-n2cccc2)c1C#N
O=C(NCCCN1CCN(C2CCCCC2)CC1)Nc1ccccc1C(F)(F)F
CCOC(=O)c1[nH]c(C(=O)O)c(CCN(CC)CC)c1C

AC50, active:
COc1cccc(C=NC=Nc2cccc(OC)c2)c1 20 µM
COc1ccc2[nH]cc(CCNc3ccnc(-c4cccnc4)n3)c2c1 1.26 µM
O=c1oc2ccccc2cc1-c1csc(NN=C2CCCCC2)n1 3.98 µM
CNC(=S)N1N=C(c2ccc(OC)cc2)CC1c1ccc(N(C)C)cc1 (configuration not stated) 3.98 µM
COCCNc1ncnc2ccc(-c3ccc(C(=O)N(C)C)cc3)cc12 15.8 µM
COc1ccc(C(=O)N/N=C2/C(=O)c3c(C)cc(C)cc3CC2(C)C)cc1 3.16 µM
COC(=O)CCSc1cc([N+](=O)[O-])cc2c1c(C1OCCS1)nn2-c1ccccc1 (configuration not stated) 14.1 µM
COc1ccc(C(=O)Nc2nc3c(s2)Cc2cc(OC)ccc2-3)cc1 11.2 µM
OC(COCc1ccccc1)Cn1cnc2ccccc21 (configuration not stated) 3.98 µM
Cc1nc(SCC(=O)Nc2ccc(N3CCOCC3)cc2)nc(C)c1C 14.1 µM
C[C@@H](C(=O)Nc1ccc2ccccc2c1)[C@H]1C[C@]1(C)[C@H](NC(=O)Oc1ccc(F)cc1)c1ccccc1 0.794 µM
O=C(c1ccco1)N1CCC2(CCCN(C(c3ccccc3)c3ccccc3)C2)CC1 12.6 µM
O=S1(=O)[C@H]([C@H]2CC3c4ccccc4C2c2ccccc23)[C@@H](N2CCCCC2)[C@@H]1c1ccccc1 1 µM
CN(C)c1ccc(-c2nc(Nc3ccncc3)c3ccccc3n2)cc1 7.94 µM
CCCN(C(=O)Cc1nc(N)n[nH]1)C1(C(=O)Nc2ccccc2C)CCCCC1 1.12 µM
Cc1cc(N)n2ncc(-c3ccc(Cl)cc3)c2n1 15.8 µM
NC(=O)c1ccc(-c2nc(-c3ccc4c(c3)OCO4)c(-c3ccccn3)[nH]2)cc1 10 µM
Cc1ccc(Nc2c([N+](=O)[O-])ccc3c2=NC2(CCCCC2)N=3)cc1 7.08 µM
Cn1c(=O)c2c(n(Cc3ccccc3)c1=O)NC(=O)C2CC(=O)NCc1cccc(Cl)c1 (configuration not stated) 6.31 µM
Cc1cccc(CNc2ncnc3ccc(-c4cccnc4)cc23)c1 1 µM
COc1cccc(-c2nc(NCc3ccccc3)c3ccccc3n2)c1 12.6 µM
CN(C)Cc1cc(C(F)(F)F)ccc1C(O)(c1ccccc1)c1ccccc1 0.794 µM
CCSc1nc2ccccc2n1C(=O)/C=C\c1ccc(OC)c(OC)c1 20 µM
O=C(NCCc1ccccn1)c1cc(C(=O)C2CCCCC2)c[nH]1 10 µM
Cn1cccc1C(=O)N1CCC2(CCCN(c3cccc(-c4ccccc4)c3)C2)CC1 10 µM
Cc1ccccc1NS(=O)(=O)c1ccc2[nH]cc(C(=O)NCCCN3CCOCC3)c(=O)c2c1 2 µM
CC(C)c1ccc(O)c(NC(=O)c2ncn[nH]2)c1 10 µM
